The list is not random: actives were taken first. Their share in the collection is about 1.4%.
PrP UTR inh: inhibition of PrP 5' UTR reporter expression; AID 488862, 2010; cell-based PrP 5' UTR mRNA reporter, plate reader; inhibition, % (no concentration beside the values); 0.35% of 340,000 active; in the data active = inhibition above about 52%; also: 0 = median of the neutral control wells
SSB-PriA inh: inhibitors of Klebsiella pneumoniae PriA binding to SSB C-terminal tail, primary screen, biochemical, AlphaScreen. AID 1272365, 2023. 0.6% of 430,000 active. inhibition, % at 33 µM. AlphaScreen SSBct-PriA binding, biotinylated peptide. PriA–SSB C-terminal tail interaction (Klebsiella pneumoniae); in the data active = inhibition mostly above about 37%, no sharp cut-off; inactive = mostly below about 20%;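 also: plate controls were negative control peptide for no effect and reference peptide for full effect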
PrPC TRFRET: inhibitors of human cell surface prion protein PrPC, primary screen, cell-based, TR-FRET | Major prion protein (Homo sapiens), P04156 | TR-FRET read-out | inhibition, % at 13.8 µM | 0.43% of 370,000 active; in the data active = inhibition above about 24%; also: 0% = median of the test wells and 100% = reference compound wells
Vc quorum ag: inducers of Vibrio cholerae quorum light production without autoinducers, primary screen, BH1578 luxS cqsA deficient, single point; V. cholerae BH1578 lux reporter, luminescence, 6 h; 0.16% of 350,000 active; activation, % at 18.7 µM; in the data active = activation mostly above about 9.7%, no sharp cut-off
FadD28 FP inh: inhibitors of FadD28 bisubstrate probe binding, primary screen, biochemical, fluorescence polarization, single point. inhibition, % at 12.5 µM. 0.22% of 360,000 active; in the data active = inhibition above about 8.5%, passing the limit was not always enough
PrPC TRFRET cf: confirmation of inhibitors of cell surface human prion protein, confirmation, cell-based, TR-FRET | 65% of 1,500 active | shares compounds with PrPC TRFRET | inhibition, % at 13.8 µM | AID 743200, 2013 | cell surface PrPC level; in the data active = inhibition above about 25%
LD9 tox: cytotoxicity in LD9 cells, cytotoxicity control for cell surface PrPc inhibitor project, cell-based, luminescence, high throughput. shares compounds with PrPC TRFRET. luminescence viability. inhibition, % at 13.8 µM. 29% of 1,500 active. AID 743201, 2013; in the data active = inhibition above about 9.5%
* marks the source's active call; other numbers are inactive results; i = inactive; . = not tested or not shown.

SMILES	PrP UTR inh	SSB-PriA inh	PrPC TRFRET	Vc quorum ag	FadD28 FP inh	PrPC TRFRET cf	LD9 tox
Cc1ncc(CO)c(/C=N/NC(=O)c2cc3c(s2)CCCC3)c1O	13	.	40*	0	-9	23	15*
CCOC(=O)COc1cc(Br)c(/C=N/Nc2ccccc2)cc1OC	-7	.	61*	3	-2	64*	-8
O=C(CN1C(=O)N/C(=C\c2ccccc2OCc2ccc(C(=O)O)cc2)C1=O)Nc1ccc(F)cc1	-7	0	-17	0	1	.	.
COc1c2ccc(C(=O)NCCCn3ncccc3=O)cc2nn1C	.	-2	.	.	.	.	.
Cc1ccc2nc(Br)c3c(c2c1)OC(CBr)C3 (stereo unspecified)	-11	-10	29*	0	-16	43*	-4
O=C(Nc1ccc(N2CCN(C(=O)c3ccccc3)CC2)c(Cl)c1)c1ccc(Br)o1	-11	4	33*	-1	-1	41*	24*
C=CCNC(=O)c1c2c(nc3ccccc13)-c1ccccc1CC2	-33	-11	-2	0	-5	.	.
Oc1ccc(-c2ccccc2F)c2cccnc12	.	.	4	.	.	.	.
O=c1c2nc(N3CCCCC3)sc2c(-c2ccco2)nn1Cc1ccccc1Cl	.	2	.	.	.	.	.
Cc1nnsc1C(=O)N1CCC(CNC(=O)NCc2ccc(F)cc2)CC1	.	-21	.	.	.	.	.
CC(=O)NC(c1ccc(Cl)cc1Cl)c1ccc2cccnc2c1O (stereo unspecified)	22	65	32*	0	-2	35*	31*
COc1ccc(-c2cc(=O)c3cc(NC(=O)C4CCCCC4)ccc3o2)cc1	.	0	.	.	.	.	.
COc1ccc(S(=O)(=O)N2CCCCC2CC(=O)Nc2ccc3c(c2)OCO3)cc1 (stereo unspecified)	.	-4	.	.	.	.	.
Cc1ccc(NC(=O)CSc2nc3ccccc3c(=O)n2Cc2cccs2)cc1	-65	-1	2	0	-4	.	.
Cc1ccc(O)c(C2=NCCNC(C(F)(F)F)=C2)c1	-3	-8	-5	i	-3	.	.
COc1ccc(CN(Cc2nc3ccccc3c(=O)[nH]2)C(=O)NC2CCCCC2)cc1	-14	-2	25*	-1	-5	-1	-2
Cc1cc2cc(CNC(=O)Nc3ccc(Cl)c(Cl)c3)ccc2n1C	-20	5	33*	0	13*	22	-8
CCOc1ccc2c(c1)C(C)=CC(C)(C)N2S(=O)(=O)c1ccc(NC(C)=O)cc1	78*	8	24*	-1	-8	12	16*
COc1cccc2sc(Nc3nc(-c4ccncc4)cs3)nc12	2	1	28*	1	2	18	27*
COCCN1CCCc2ccc(NS(=O)(=O)c3ccc(Cl)cc3)cc21	.	25	.	.	.	.	.
CSc1sc(-c2ccnc(SCC(=O)C(C)(C)C)n2)c2c1C(=O)CC(C)(C)C2	-15	-2	32*	i	0	48*	-1
Nc1ncnc2c1ncn2[C@@H]1O[C@H](CO)[C@@H](O)[C@H]1O	-18	-8	1	0	-1	.	.
Cc1nnc(SCC(=O)Nc2cc(C(C)(C)C)nn2-c2ccccc2)s1	-20	-21	-4	0	-1	.	.
CC(=O)OC[C@]12CC[C@H]3[C@@](C)(CC[C@H]4C(C)(C)CCC[C@]34C)[C@@H]1CC(C1=CC(=O)OC1O)O2 (stereo partly specified)	.	.	54*	0	-11	83*	99*
CCOC(=O)C1(O)CSc2nc3sc(C)c(C)c3c(=O)n21 (stereo unspecified)	.	-8	.	.	.	.	.
SMILES	PrP UTR inh	SSB-PriA inh	PrPC TRFRET	Vc quorum ag	FadD28 FP inh	PrPC TRFRET cf	LD9 tox
Cc1ccc(OCCCC(=O)Nc2nc3ccccc3[nH]2)cc1	-82	-2	7	0	2	.	.
CCCC(=O)N1CCN(c2ccc(NC(=O)c3ccc([N+](=O)[O-])o3)cc2)CC1	-31	7	33*	-1	-2	8	78*
COc1ccc(-c2nc3ccc(Br)cn3c2Cc2cccc(Cl)c2)cc1OC	.	.	27*	.	-5	61*	0
CCOC(=O)C(C#N)=C1C=Nc2ccccc2N1	.	-5	.	.	.	.	.
Cc1cc(O)cc(O)c1/C=N/NC(=O)c1ccc2c(c1)OCCO2	.	.	32*	-1	4	25*	21*
Cc1ccc2c(Cl)c(C(=O)NCC3CCCO3)sc2c1 (stereo unspecified)	-41	-9	25*	0	-1	37*	1
Cc1cccc(CS(=O)(=O)N2CCC(S(=O)(=O)c3ccccc3)CC2)c1	.	-7	.	.	.	.	.
COC(=O)c1ccc(C(=O)NCc2cc(C3CC3)n(C)n2)cc1	.	5	.	.	.	.	.
O=[N+]([O-])c1ccc(OCC2CO2)c([N+](=O)[O-])c1 (stereo unspecified)	.	3	.	.	.	.	.
CC(C)CC(NC(=O)c1ccc(Cl)cc1)C(=O)OCC(=O)c1ccc2c(c1)NC(=O)CO2 (stereo unspecified)	2	-12	40*	-1	-3	53*	84*
O=C(O)CC(NC(=O)c1sc2ccccc2c1Cl)c1ccc(OC2CCCC2)cc1 (stereo unspecified)	-24	-11	31*	-3	-3	28*	-5
CC(NC(=O)c1sc2ccccc2c1Cl)C1CCCO1 (stereo unspecified)	-56	-18	38*	0	-1	44*	-4
O=C(NCc1ccncc1)c1ccc(Cl)c(S(=O)(=O)N2CCCCC2)c1	10	-2	-2	i	0	.	.
CCCc1cc(=O)[nH]c(SCc2cccc(F)c2)n1	.	2	.	.	.	.	.
CC(C)CSc1nnc2c3ccccc3n(C)c2n1	-65	-16	58*	-2	0	66*	-3
O=c1[nH]c(=S)c2c(n1Cc1cccnc1)CCC2	.	-9	.	.	.	.	.
COCCN1C=C2C(=O)C(C)(OC(=O)CCC(=O)OC)C(=O)C(Br)=C2C=C1c1ccc(OC)cc1 (stereo unspecified)	-18	4	.	-2	-2	.	.
CC1CCN(S(=O)(=O)c2ccc(C(=O)N=c3sc4cc5c(cc4n3C)OCO5)cc2)CC1	.	-24	.	.	.	.	.
COc1ccc(C(=O)NNC(=O)C(Cc2ccc(O)cc2)NC(=O)c2ccccc2NC(=O)c2ccc(OC)cc2)cc1 (stereo unspecified)	1	4	119*	0	-7	2	-4
O=[N+]([O-])c1cc(Cl)ccc1N1CCN(c2cccc(C(F)(F)F)c2)CC1	2	12	-2	0	0	.	.
O=C(N/N=C/c1ccc(O)cc1)c1ccc(COc2cc(Cl)ccc2Cl)o1	-15	.	27*	1	-4	30*	-1
CCOc1ccc2[nH]cc(C(=O)NCc3ccc(F)cc3)c(=O)c2c1	-14	-6	27*	i	-2	27*	-1
CC(Sc1ncnc2ccccc12)C(=O)Nc1ccc2c(c1)OCO2 (stereo unspecified)	-22	-15	29*	0	3	37*	1

Bioassay records from PubChem.
